According to PubChem BioAssay (Tox21):
Results filed as inconclusive are left out. Where a call stands in place of a potency, no number is given. The source made the active and inactive calls. Calls come from the whole dose curve; as a rule, active = well fitted activation curve with a large enough effect in the repeat runs; inconclusive = weak or mixed curves; inactive = flat fitted curve, though single readings scatter.

Assay: A CellTox Green Cytotoxicity Assay to monitor cytotoxicity in HepG2 cells - 24 hour (AID 1224878); note: nearly all actives have a fitted effect of over 45% in size
Conditions: CellTox Green fluorescence; series mostly up to 76.8 µM
Excerpt: National Center for Advancing Translational Sciences [NCATS]
NIH Chemical Genomics Center [NCGC]
U.S. Environmental Protection Agency [EPA]
National Institutes of Environmental Health Sciences [NIEHS]
National Toxicology Program [NTP]
Cell-based models are critical for drug discovery. Determining the natural cytotoxic effects resulting from test compounds is an essential research activity. A CellTox Green Cytotoxicity Assay to monitor cytotoxicity in real time of continues cell culture during 40 hours of the compound treatment was used to screen Tox21 10K library compounds in HepG2 cells. CellTox Green Cytotoxicity Assay is a nonlytic, homogeneous, biofluorescent method to measure cytotoxicity in cell culture after experimental manipulation. The assay system uses a proprietary asymmetric cyanine dye that is excluded from viable cells but preferentially stains the dead cell's DNA. […] Viable cells produce no appreciable increases in fluorescence. Therefore, the fluorescence signal produced by the binding interaction with dead cell DNA is proportional to cytotoxicity.
The mixture of HepG2 cell suspension and reagents were dispensed at 600cells/6 ul/well in 1536-well tissue culture treated black solid bottom plates using a Multidrop dispenser. After the assay plates were incubated at a 37 C/5% CO2 incubator for 5 hours, 23 nL of compounds dissolved in DMSO, positive and negative controls was transferred to the assay plate by a pintool work station. The plates were incubated at 37 C for 40 hours. The fluorescence intensity were measured at 0h, 8h, 16h, 24h, 32h and 40h time points using ViewLux plate reader during compound treatment.

Row | Structure (SMILES) | Potency | cytotoxicity
1 | COc1ccc2c(C(=O)c3ccc(Cl)cc3)c(C)n(CC(=O)O)c2c1 | inactive | –
2 | CC(Cc1ccccc1)NCCCCl (stereo not given) | inactive | –
3 | COP(=O)(OC)O/C(C)=C/C(=O)N(C)C | inactive | –
4 | CON(C)C(=O)Nc1ccc(Br)cc1 | inactive | –
5 | CC(C)(O)C(Cl)(Cl)Cl | inactive | –
6 | CC(C)(C)c1cc(O)ccc1O | inactive | –
7 | C=CCCC#N | inactive | –
8 | CCC(CC)(CNC(=O)CCCO)c1cccc(OC)c1 | inactive | –
9 | CCOC(=O)c1ncn2c1CN(C)C(=O)c1c(I)cccc1-2 | inactive | –
10 | O=C(O)C(Br)(Br)Br | inactive | –
11 | C[C@]12C=CC(=O)C=C1CC[C@@H]1[C@@H]2CC[C@@]2(C)[C@H]1CC[C@]2(C)O | inactive | –
12 | COc1cc(CCN)cc(OC)c1OC | inactive | –
13 | CN(C)CCc1c[nH]c2cccc(OP(=O)(O)O)c12 | inactive | –
14 | CN(C)C(=O)Oc1cc(OC(=O)N(C)C)cc(C(O)CNC(C)(C)C)c1 (stereo not given) | inactive | –
15 | CCC1(c2cccc(O)c2)CCCCN(C)C1 (stereo not given) | inactive | –
16 | CCCOc1nn(C(=O)NS(=O)(=O)c2ccccc2C(=O)OC)c(=O)n1C | inactive | –
17 | NCCOS(=O)(=O)O | inactive | –
18 | CC#Cc1cc(C)nc(Nc2ccccc2)n1 | inactive | –
19 | CCSC(=O)Cl | inactive | –
20 | CCCCCCCCSC(=O)Oc1cc(Cl)nnc1-c1ccccc1 | inactive | –

Row | Structure (SMILES) | Potency | cytotoxicity
21 | COC[C@@H](NC(C)=O)C(=O)NCc1ccccc1 | inactive | –
22 | Brc1c(Br)c(Br)c(Br)c(Br)c1Br | – | -0.215% [at 6.97 µM] (inactive)
23 | COc1cccc(C=O)c1 | inactive | –
24 | NC(=O)OCCCc1ccccc1 | inactive | –
25 | O=c1[nH]c2ccccc2o1 | inactive | –
26 | CCOP(=O)(CN(CCO)CCO)OCC | inactive | –
27 | C=C(C)[C@H]1CN[C@H](C(=O)O)[C@H]1CC(=O)O | inactive | –
28 | ClCC1CO1 (stereo not given) | inactive | –
29 | O=C(CCl)NCO | inactive | –
30 | CCCCS(=O)(=O)Cl | inactive | –
31 | C[C@H](N)C(=O)c1ccccc1 | inactive | –
32 | O=C(O)C(F)(F)C(F)(F)C(F)(F)C(F)(F)C(F)(F)C(F)(F)F | inactive | –
33 | COc1ccccc1OC | inactive | –
34 | N[C@@H]1C[C@H]1c1ccccc1 | inactive | –
35 | CS(=O)(=O)c1ccc(C(=O)C2C(=O)CCCC2=O)c(Cl)c1COCC(F)(F)F | inactive | –
36 | CC(C)(N)Cc1ccc(Cl)cc1 | inactive | –
37 | O=P(O)(O)CN(CP(=O)(O)O)CP(=O)(O)O | inactive | –
38 | Cc1ccc2c(c1)C1CN(C)CCC1N2 (stereo not given) | – | 11.8% [at 15.8 µM] (inactive)
39 | Clc1nc(Cl)nc(Nc2ccccc2Cl)n1 | inactive | –
40 | S=C=S | inactive | –
